Whole data set: some 33,000 sequences, median “E-score (-0.5 to 0.5)” near -0.012, cut for the highest 2% near 0.29. The sample holds the highest values, similar sequences and a random draw of the others, so the mix is not that of the screen.
The sequences below were run against T1, Ybr033w (UniProt P38073) (assay: PBM E-score (8-mer binding enrichment) (E-score (-0.5 to 0.5)); higher = stronger / more preferred TF binding). Details: protein concentration: 200 nM; construct: GST-full length.
T1 sequence: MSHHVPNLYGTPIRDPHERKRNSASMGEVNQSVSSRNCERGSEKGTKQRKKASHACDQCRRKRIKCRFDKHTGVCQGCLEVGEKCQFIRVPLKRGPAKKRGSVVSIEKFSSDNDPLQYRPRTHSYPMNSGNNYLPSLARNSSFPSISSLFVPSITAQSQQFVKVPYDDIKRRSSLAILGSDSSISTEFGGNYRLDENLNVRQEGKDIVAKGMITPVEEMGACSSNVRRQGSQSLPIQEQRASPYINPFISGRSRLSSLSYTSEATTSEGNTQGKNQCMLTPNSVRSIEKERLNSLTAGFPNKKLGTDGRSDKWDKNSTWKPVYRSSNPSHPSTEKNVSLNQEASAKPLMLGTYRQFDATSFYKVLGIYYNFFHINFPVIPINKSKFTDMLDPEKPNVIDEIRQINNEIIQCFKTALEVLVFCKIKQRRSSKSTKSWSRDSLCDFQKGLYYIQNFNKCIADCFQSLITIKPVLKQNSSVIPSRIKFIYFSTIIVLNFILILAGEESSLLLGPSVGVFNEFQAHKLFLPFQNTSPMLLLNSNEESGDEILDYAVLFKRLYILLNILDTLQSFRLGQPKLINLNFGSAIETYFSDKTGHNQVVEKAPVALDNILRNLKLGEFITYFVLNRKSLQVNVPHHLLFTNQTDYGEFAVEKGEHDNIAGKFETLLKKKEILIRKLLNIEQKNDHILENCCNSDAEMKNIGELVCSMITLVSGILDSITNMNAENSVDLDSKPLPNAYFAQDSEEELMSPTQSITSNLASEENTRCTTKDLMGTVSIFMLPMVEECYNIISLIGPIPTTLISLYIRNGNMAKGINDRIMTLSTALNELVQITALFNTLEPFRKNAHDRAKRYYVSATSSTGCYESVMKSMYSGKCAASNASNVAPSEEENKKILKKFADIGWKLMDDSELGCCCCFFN
How it was run: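 Yeast transcription factors, full-length or as DNA-binding domains, were expressed with a GST tag using PURExpress in vitro transcription/translation. At about 100-200 nM they were applied to universal all-10-mer Agilent arrays, double-stranded by primer extension on fresh or once-stripped slides. Fluorescent anti-GST detected bound protein, and masliner normalised the scans. E-scores for ungapped eight-base words, pooled with reverse complements, came from the Universal PBM Analysis Suite.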

Sequence	PBM E-score
CGTACTGC	-0.151
CAGAGTGC	-0.126
ACCAAGTC	0.139
AACAAGTC	0.0761
AGATGTCC	0.0719
TATAAACA	0.247
AAATAAGT	0.295
CATTAATC	0.252
AGGAACAG	-0.0964
TATATAAA	0.282
CCGGAAGC	0.0751
ATAAAGTA	0.306
CTCGTGGC	-0.173
ACCCGAAG	-0.0833
GCGGGAAA	0.128
AATATTGC	0.223
ATATTAAT	0.314
AGATTAAA	0.295
ATAGTTCC	0.25
AAACTTCC	0.068
AATATTCC	0.45
AATTTACC	0.103
CTGTTCTA	-0.094
ATGCCATG	-0.0545
CTCAGAGC	-0.191

Sequence	PBM E-score
CGTATTTC	0.0631
AATTGTTG	0.114
CTATTTTA	0.252
AATAACAC	0.222
GACTGCAC	-0.221
CGTAGATA	0.0341
AGTTGGAA	0.124
GAAACTTA	0.332
GCGATACC	-0.236
AAGTTTAT	0.333
GCAGCGTA	-0.106
TAGATAAA	0.341
CCCCTTCG	-0.317
ACAACCAC	0.0628
AGCAGGAA	0.0849
TAGCTTGA	-0.0114
GTGGATTA	0.164
CAGCCTAG	0.0256
CCTGCAAC	-0.034
CACTTGTC	-0.0719
ACAATCCC	0.0235
ACGATTTA	0.36
ATTTCCCC	-0.0347
ATGTTCCC	0.199
GGCCTACC	-0.113

Sequence	PBM E-score
TAGCGTGA	0.00864
TAAAATAA	0.261
CCACTTCA	-0.0798
ATACCATG	-0.0754
ACGGATAA	0.276
AAAATAGC	-0.0427
CATTTACA	0.197
ATTTCTCC	0.404
AAAGTCGG	-0.122
CAAATACC	0.112
TAGACAAA	0.0827
AATTATTA	0.359
AAATGGCA	0.101
CGATATTC	0.123
ATTAAGCC	0.0562
CACTAATA	0.0444
AACTATAC	0.151
GGCTCTAC	-0.185
CGAAGCGA	-0.0591
TAAGGTCA	0.028
TGAGCCCA	-0.0977
ATGATTAA	0.231
AATGATAG	0.215
ATCGCTAA	0.0959
AAGTTGAA	0.0758

Sequence	PBM E-score
CCCTTACC	-0.131
GCTAGTAA	-0.014
CAGTTAAA	0.192
ATTAACTC	0.291
CCTAACGA	-0.0133
ACATAAGA	0.293
AATAATAC	0.245
AATTTCCG	0.325
AAAATACT	0.301
GTGTTCCA	-0.0466
AGGAATAA	0.364
AATTCTGC	0.0888
AAATAGTT	0.227
CATAACGG	0.0155
AGCTAATA	0.078
ATAATTTG	0.35
CTCAATGC	-0.0435
CACTTATA	0.176
GATTATTA	0.298
AAAAAAGC	0.171
CTTTAATA	0.227
GAAAAAAA	0.37
TGCATTAA	0.256
CTCCGTTC	-0.0235
ATTAAAAG	0.223

Sequence	PBM E-score
ATAACTGC	0.193
TATTAATA	0.101
CGGAATAC	0.186
ACAGCTGC	-0.0919
TATCCAGA	0.158
TGGAACAA	0.434
AAAGGATG	0.163
ACTTGGAC	0.127
CAATGAAG	0.0396
AGGAAATG	0.146
GGGAAATA	0.137
AGATAAAA	0.286
GTTGCAAA	0.231
ATATAAAG	0.211
TGGAAGAA	0.347
ATAAAAAA	0.164
GTCTATTA	-0.0198
GTCGGCCA	-0.277
CTTTTCCA	-0.0875
GAGGCCTC	-0.37
ATGTGTTA	0.163
ATTAAATC	0.213
TACTACCA	0.106
ACGTACGA	-0.182
GATACTGA	0.0886

Sequence	PBM E-score
AGGATGCC	-0.102
CAATATTA	0.27
ATGCGTGG	-0.346
TTTTAAAA	0.073
AGGATTAA	0.361
ACCCAGGG	-0.287
AGTAATTG	0.129
CAATGAAC	0.00305
CCGGATAA	0.454
CAGGAACA	0.401
ATAAAGAA	0.291
CAGATTAA	0.291
ACCTTTAA	0.126
ATTACTCA	0.296
AACTGCTT	0.0101
AGTATACA	0.185
CATAAAAC	0.0263
ATAATGGG	0.152
ACACCGTC	-0.0477
TAGTAATA	0.241
CAAGTTAG	0.0992
GTCCTTGA	-0.0584
GTACCCAC	-0.116
AATAAACT	0.221
GTCTTTGA	-0.0431

Sequence	PBM E-score
CCCTGCCC	-0.376
ATATTATC	0.265
AACCCTAG	-0.0236
GGAACAAA	0.45
GTATCAGA	0.106
GGAAATAA	0.284
GACTTTAC	0.03
CCAGAATA	0.0783
GGGATATA	0.158
CCTTTTCC	-0.15
CTGATTTA	0.156
CTATTAAA	0.196
CAGCACTC	0.0472
ACATGATC	0.122
AATGTTCA	0.0556
TGGAATAA	0.417
TACATTAA	0.345
CTCTATCA	-0.0434
GCACTGTA	0.0862
GTATATAA	0.168
GGAATTAA	0.349
CGCGAAGC	0.0254
ATATTTAG	0.321
CGTTAATA	0.166
GGATAGTA	0.206

Sequence	PBM E-score
CGAAAATA	0.23
ATATATTG	0.14
GTTTATTA	0.276
AACTCAAT	0.0866
CCACCTCA	-0.134
CTATTGAG	-0.0501
TCTGGGAA	-0.0142
AGTGGTCA	-0.103
ATGTGGAA	0.235
AGCACTTC	0.0586
AGATTAAC	0.199
TAGGAACA	0.316
GGGAAGAA	0.256
TAATAGTA	0.297
AATAGTTC	0.294
GATGTTCC	0.412
TAAAGGAA	0.162
CCAATCAA	0.075
ACGGAATG	-0.153
CGATTGGC	-0.0233
GAGAACTA	0.101
AATATAAG	0.295
ACAAAAAA	0.18
GTTCATTA	0.221
GAATTACC	0.139

Sequence	PBM E-score
GTACCACA	0.121
AATCAAAA	0.225
AAAATTAC	0.22
AGAATATG	0.229
ACCCTTCA	-0.0354
AAGCAAAA	0.13
AGTAAGAC	-0.00585
GATTGTAC	0.0766
GGACCACA	-0.00774
GATGATCC	0.4
CTCTGCGA	-0.0389
AGGTTACC	0.0897
ATATTCGG	0.0327
ATTCATTA	0.263
CTGGATTA	0.309
GTGATTTA	0.295
AAGTTAAT	0.315
CATATACC	-0.165
CTCCAGTA	0.109
ATAAATAA	0.38
TAACGGAA	0.153
GGAAGAAC	0.461
ATCCGGAA	0.403
AGCAAGCC	-0.126
ATGTTAAA	0.289

Sequence	PBM E-score
CCGCTAAA	-0.117
CGGGAAAC	0.0713
AACTTAAG	0.0775
CGCTCCTA	-0.101
ATTATATC	0.256
CACTCTTA	0.0582
GAAAGTTA	0.218
AGATTCTA	0.106
ACTACTGG	0.017
GAATTCTA	0.176
ACTATTGA	0.243
AATATGAT	0.317
ACAAATAT	0.287
CTAGAGAC	-0.0751
TCGATAAA	0.167
AAAAGTTC	0.373
AATAGGAT	0.295
ATATTTTC	0.342
ATGGTCAA	0.198
AGGAATAC	-0.131
CTTATTAA	0.17
GATAATCA	0.236
ACAAGTAT	0.249
CTTTATTC	0.192
CAATTGCC	0.0461

Sequence	PBM E-score
CGGTTCTA	0.0953
CCGACACG	-0.213
AAATAACA	0.11
AATTCTCA	0.204
AAAATAAA	0.319
TAGACAGA	0.157
ATCTTGCA	0.294
TCGAATAA	0.193
TCCTCGAA	0.126
AAAAATTT	0.283
TTAGATAA	0.218
AATAATAA	0.399
ATCTATTC	0.132
TAATTCTA	0.288
AAATATTA	0.211
GCGAGACA	-0.0827
CCCGGAAA	0.192
AAGAATAG	0.204
TATATACA	0.24
ATCAATTG	0.252
ATTTTCCA	0.361
ATCTACGC	0.0459
CCTAGCCG	-0.157
ATTTTTTG	0.274
AATAAAGT	0.265

Sequence	PBM E-score
ACGAATAC	0.0881
ACACGTGT	-0.0649
AGGGGAAA	0.0237
ACGGGAAT	0.0676
ATTAACTG	0.333
ACAATTAA	0.302
AGTACAAT	0.302
ATAATTGG	0.157
TATTTGAA	0.255
AAAATTTG	0.263
GAATATCC	0.227
ACCATCGG	-0.118
AGATACCT	-0.0724
CAAATCCA	0.0838
CTTTAGGC	-0.0153
AATCAATC	0.0849
ACTTACCC	0.114
AGCCACCA	0.0237
AATTTTGT	0.215
ACGACGTA	0.0878
AAAATAAT	0.319
TATTTCGA	0.357
GAATAAGC	0.189
GATAAATA	0.4
CAAATAAA	0.2

Sequence	PBM E-score
AATATTAG	0.228
AACAATCC	0.338
CCACGAGG	-0.0481
AGGACAAA	0.17
CAATTATG	0.08
AATTGCCT	0.0818
CGGAAGAA	0.462
ATACAAGC	0.209
AAATAATT	0.388
CAGTGATA	0.0511
GTACCGAC	-0.275
TCAAATAA	0.202
GTTAAATA	0.278
CGGTTGGA	0.0125
ATTACTCC	0.23
CCAGATTC	-0.16
CCCAGTGA	-0.194
GAATTGAC	0.00537
AGTTCTTC	0.3
AAACTTAC	0.168
GTAATTAA	0.105
AAAAAACA	0.242
AATTTCTC	0.299
GGTTCTAC	-0.0153
GCTACGCC	-0.239

Sequence	PBM E-score
AAAAATGA	0.233
CTATTCCA	0.17
ACTGAACC	0.00627
AGCACTGC	-0.022
GATATTCC	0.417
ATTACAAG	0.18
GACACATC	-0.11
AATTACGA	0.277
CTACAGCA	0.0371
CTTCAGAA	-0.028
AATAATTG	0.256
TAACCAAA	0.186
CCCAAAAA	-0.19
TAAGTTAA	0.206
ATATTCTG	0.157
GATAAACA	0.298
CTATATTA	0.284
CCTTTGCA	0.0151
CAGCATAG	-0.0334
CCCCAAGA	-0.0572
